Screening results from PubChem.
RXFP1 agonist = activates the human relaxin receptor RXFP1; HEK293T-RXFP1 cAMP TR-FRET, 30 min; response scale: percent of porcine relaxin response, buffer zero; Potency, µM (series often up to 57.5 µM), inactives show at the highest dose activation, hits mostly activators; 370,000 compounds, 0.3% hits; active = well fitted activation curve with a large enough effect; inconclusive = small, poorly fitted or top-dose-only effect; note: potency is the fitted concentration of half-maximal effect; % is set by controls: 0 for no effect and ±100 for the full control effect; nearly all actives have a fitted effect of over 60% in size
Target sequence (Q9HBX9 whole entry, looked up): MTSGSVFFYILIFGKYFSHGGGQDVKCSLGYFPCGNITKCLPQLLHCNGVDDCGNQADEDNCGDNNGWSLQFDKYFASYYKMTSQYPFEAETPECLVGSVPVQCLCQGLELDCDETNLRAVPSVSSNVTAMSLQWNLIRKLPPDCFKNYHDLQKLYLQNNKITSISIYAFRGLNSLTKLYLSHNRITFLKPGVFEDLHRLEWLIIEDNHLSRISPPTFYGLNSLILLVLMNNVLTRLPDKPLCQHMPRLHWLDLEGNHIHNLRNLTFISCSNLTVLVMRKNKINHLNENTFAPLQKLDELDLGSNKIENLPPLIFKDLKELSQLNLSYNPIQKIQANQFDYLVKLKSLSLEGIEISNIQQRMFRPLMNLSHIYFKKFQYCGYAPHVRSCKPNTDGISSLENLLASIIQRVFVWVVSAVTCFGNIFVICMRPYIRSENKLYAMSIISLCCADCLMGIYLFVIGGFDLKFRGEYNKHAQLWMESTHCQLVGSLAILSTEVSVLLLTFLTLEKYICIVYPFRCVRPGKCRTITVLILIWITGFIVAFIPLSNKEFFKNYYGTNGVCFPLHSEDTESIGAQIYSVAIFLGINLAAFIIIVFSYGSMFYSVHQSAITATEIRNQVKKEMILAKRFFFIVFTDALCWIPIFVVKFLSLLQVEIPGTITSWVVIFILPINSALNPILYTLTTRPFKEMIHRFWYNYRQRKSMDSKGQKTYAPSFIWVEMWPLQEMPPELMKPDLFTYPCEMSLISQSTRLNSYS
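HEK293T cells stably expressing RXFP1 were pretreated with the PDE4 inhibitor Ro 20174, exposed to compounds for 30 min at 37C, lysed, and cAMP was read by TR-FRET. Data normalized to buffer (basal) and 29 nM porcine relaxin (100%).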
gsp agonist = activates gsp, the McCune-Albright syndrome mutation | gsp mutant cells, cAMP HTRF, 30 min | Potency, µM (highest dose often 76.9 µM), inactives show at the top dose activation (cAMP increase), usual class: activators | 340,000 compounds, 0.13% hits | AID 624287; active = well fitted activation curve with a large enough effect; inconclusive = small, poorly fitted or top-dose-only effect, or another doubt; inactive = no such curve, though single readings can be large or run the other way; cell line not stated here;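 note: phosphodiesterase inhibitor Ro 20-1724 added with compounds to block cAMP breakdown; potency is the fitted concentration of half-maximal effect; nearly all actives have a fitted effect of over 60% in size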
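Cells in DMEM/10% FBS with G418 were pretreated with compounds in DMSO plus […] (300 uM stock) for 30 min at 37C. cAMP was measured by HTRF (cAMP-d2 plus anti-cAMP antibody-K) after 30 min at room temperature.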
TSHR antagonist = blocks TSH signaling through the human TSH receptor; P16473; TSHR-expressing cells, TSH-stimulated cAMP HTRF, 2 h; stronger effect = lower value; activity change, negative = inhibition, % at 11.5 µM; 330,000 compounds, 0.2% hits; AID 504810;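 active = activity change below a set negative limit, meaning inhibition stronger than a set level, cut at about -70% in these data; inconclusive = activity change between two set negative limits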; note: % is set by controls: 0 for no effect and ±100 for the full control effect
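Freshly harvested TSHR cells receive pin-tooled compound, then EC80 TSH at 4nM final. After 2 hours at 37 deg C, antibody in lysis buffer and cAMP-d2 are added; 30 minutes at ambient temperature precede the HTRF read.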
RXFP1 antag = blocks the human relaxin receptor RXFP1; HEK293-RXFP1, relaxin-stimulated cAMP HTRF, 30 min; stronger effect = lower value; activity change, negative = inhibition, % at 57.5 µM; 350,000 compounds, 0.59% hits; AID 1259400;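 active = activity change of -60% or lower, but not beyond a set lower limit; inconclusive = change between -60% and -40%, or beyond the set limit; inactive = change above -40%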; note: % is set by controls: 0 for no effect and ±100 for the full control effect
gsp antag = gsp mutant antagonism. gsp-mutant cells, cAMP HTRF, 30 min. Potency, µM (top dose mostly 76.9 µM), for inactives: at the top dose activity change, negative = inhibition, most hits filed as inhibitors. 340,000 compounds, 0.4% hits. AID 624288; calls by dose curve; cell line not stated here;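 note: intracellular cAMP measured with PDE inhibitor Ro 20-1724 present during compound exposure; potency is the fitted concentration of half-maximal effect; % is set by controls: 0 for no effect and ±100 for the full control effect; nearly all actives have a fitted effect of over 65% in size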
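Cells in G418 medium, seeded 16-24 h, 37C; buffer exchange to DPBS + 1 mM CaCl2, 0.5 mM MgCl2, 0.05% BSA; cpds in DMSO + […] (300 uM stock), 30 min 37C; HTRF cAMP detection.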
* hit, by the source's call; ? = inconclusive; . = no result given; ! = a repeat was not active; [ ] = dose if it differs, or a comment. Compounds with a hit are over-represented: about 1% of the library has one in this group of screens.

SMILES | RXFP1 agonist | gsp agonist | TSHR antagonist | RXFP1 antag | gsp antag
CCOc1ccc(CNC(=O)c2cnc3sc(N(CC)CC)nn3c2=O)cc1OC | 1.0% | . | . | -19.1 | .
COc1cc2c(cc1OC)C(C)N(C(=O)c1cc3c(s1)-c1ccccc1OC3)CC2 (stereo not drawn) | 1.4% | 14.4% | 3.2 | -33.5 | -23.9%
Cc1nc(N2CCOCC2)c2c(C(=O)N3CCN(c4cccc(C)c4C)CC3)c(C)oc2n1 | 0.9% | . | . | -5.2 | .
O=C(CCCn1c(=S)[nH]c2cc3c(cc2c1=O)OCO3)N1CCN(c2ccccc2)CC1 | 0.9% | -0.4% | -14.8 | -13.6 | 20.9%
O=C(NCc1cccc(Cl)c1)c1cc(COc2ccc3ncccc3c2)on1 | -2.5% | -2.8%[15.4 µM] | -49.2 | -6.7 | 35.5µM*
CN(Cc1ccccc1)C(=O)CN1CCN(C(c2ccccc2)c2ccccc2)CC1 | 3.1% | -10.4%[15.4 µM] | -15.7 | -81.4* | -21.6%
O=[N+]([O-])c1cccc(NC2=NCCC2)c1 | 0.7% | -0.5%[15.4 µM] | 3.3 | -64.5* | 18.5%
CC1CCCN(CCCNC(=O)c2nn(C)c3c2CS(=O)(=O)c2ccccc2-3)C1 (stereo not drawn) | 3.9% | 15.6% | 7.3 | -83.8* | -17.1%
Cn1cc(CNC(=O)c2cc(-c3ccccc3)nc3ccc(Br)cc23)cn1 | ? | 28.6%[15.4 µM] | 5.4 | 1.0 | 3.8%
COc1cccc(-n2nnnc2S(C)(=O)=O)c1 | 2.6% | -11.2% | -23.8 | 10.9 | 12.3%
Fc1ccc(Br)cc1C1C=C(c2ccc(Br)s2)Nc2ncnn21 (stereo not drawn) | 8.6% | -6.3% | -11.1 | -68.2* | ?
CCC(=O)N1N=C(c2ccc(NS(=O)(=O)c3ccccc3)cc2)CC1c1ccco1 (stereo not drawn) | . | 5.1% | . | -12.4 | 31.6µM*
Cc1cc(C(=O)NCc2cccs2)ccc1[N+](=O)[O-] | 0.0% | 8.4% | 12.0 | -4.5 | -2.1%
Cc1ccsc1-c1nc(CSCC(=O)N2CCN(c3ccccc3)CC2)c(C)o1 | 4.2% | -40.8% | -70.7* | -5.5 | ?
CCN(CC(=O)Nc1ccccc1C(F)(F)F)C(=O)CN1C(=O)NC2(CCCC2)C1=O | 1.2% | -15.1%[15.4 µM] | 15.5 | -60.5* | 5.8%
O=C(Cn1cc(C(=O)C2CC2)c2ccccc21)Nc1ccc(Br)cc1 | 20µM* | . | . | 6.9 | .
CCOC(=O)c1cccc(NC(=O)c2cc3sccc3n2C)c1 | 0.5% | -1.6% | -21.9 | -4.8 | 35.5µM*
CCOc1ccc(NC(=O)Cn2c(=O)c(CNc3ccc(CC)cc3)cc3cc4c(cc32)OCO4)cc1 | 1.4% | . | . | . | .
CC(C)(C)C1C/C(=C/c2ccccn2)C(=O)/C(=C/c2ccccn2)C1 (stereo not drawn) | -2.0% | -22.9% | -21.5 | -0.5 | -21.3%
CC(=O)NCCNc1nc2c(-c3ccccc3)nnn2c2ccccc12 | 5.4% | 22.4µM* | -37.6 | 6.4 | 6.8%
CCC(=O)N1CCc2cc(Br)cc(S(=O)(=O)CCC(=O)NCCc3ccccc3Cl)c21 | 0.4% | . | . | -28.5 | .
O=C(c1ccccc1)n1nc(-c2ccco2)nc1NCc1ccccc1Cl | -2.9% | . | . | 13.7 | .
COc1ccc(-c2noc(-c3ccc(NCc4ccccc4OC)c([N+](=O)[O-])c3)n2)cc1 | -3.4% | . | . | . | .
CCOC(=O)c1c(C)[nH]sc1=S | 25.1µM* | 35.8%[15.4 µM] | 20.8 | 8.9 | 11.2%
CCCCCCCCCn1c2c(c(=N)c3c1CCC3)CCC2 | 1.1% | -6.1%[15.4 µM] | -32.9 | -70.2* | 5.2%
SMILES | RXFP1 agonist | gsp agonist | TSHR antagonist | RXFP1 antag | gsp antag
CCc1c(C(=O)Nc2ccccc2)c(C)[nH]c(=S)c1C#N | 8.7% | 12.6µM* | -5.5 | -0.8 | 4.7%
C=CCNc1ncnc2c1ncn2C1OC(CO)C(O)C1O (stereo not drawn) | 25.1µM* | 25.0% | -4.1 | 0.3 | 4.5%
FC(F)(F)c1cccc(Nc2nc3nonc3nc2Nc2ccc(Cl)cc2)c1 | 2.0% | . | . | -82.2* | .
COc1cc(C2c3cc4c(cc3OC(N3CCCCC3)C2C)OCO4)cc(OC)c1O (stereo not drawn) | . | ? | . | -5.3 | 8.8%
Cc1ccccc1CN1C(=O)c2ccccc2Sc2ccc(C(=O)NCc3ccccc3)cc21 | -3.2% | . | . | -7.5 | .
COc1ccc(NC(=O)/C=C/c2ccc(S(=O)(=O)N3CCOCC3)cc2)cc1 | 1.1% | 9.4% | -10.1 | -1.6 | 6.9%
COc1ccc(S(=O)(=O)Nc2cccc(-c3ccc(N4CCCCCC4)nn3)c2)cc1OC | -3.1% | -3.5% | -13.1 | -7.5 | 25.1µM*
O=C(NCC1CCCN(C(=O)c2cccc(C(F)(F)F)c2)C1)c1ccc(F)cc1 (stereo not drawn) | 1.3% | 8.2% | -131.9* | 30.3 | -6.3%
CCCc1ccc(OCC(=O)N2CCN(C(=O)COc3ccc(CCC)cc3OC)CC2)c(OC)c1 | . | . | . | -8.8 | .
Cc1cc(C)c(S(=O)(=O)N2CCOC2CNC(=O)C(=O)NCc2ccccn2)c(C)c1 (stereo not drawn) | -1.3% | -29.1% | 20.1 | 0.4 | 6.9%
Cc1c(Cl)cccc1NC(=O)Cn1c(=O)cc(C)c2c(C)nn(-c3cccc(F)c3)c21 | 16.6% | . | . | 2.4 | .
O=C1CCSC2(C(=O)N(Cc3ccc(F)cc3)c3ccccc32)N1c1ccc(F)c(F)c1 (stereo not drawn) | -1.7% | . | . | -72.0* | .
Cc1ccccc1/C=N/Nc1nc2ccccc2[nH]1 | 0.2% | 1.9% | -8.3 | -12.3 | -8.0%
N#Cc1c(N)nc2c(c1-c1cccc(O)c1)CCCCCC2 | 0.6% | ? | 6.3 | -8.8 | 2.1%
NC(=O)NC1N=C([O][Al])NC1=O (stereo not drawn) | . | . | . | 4.5 | .
O[C@@H](COc1cccc2ncccc12)CN1CCN(C2c3ccccc3[C@@H]3[C@H](c4ccccc42)C3(F)F)CC1 (stereo partly drawn) | . | . | . | -32.7 | .
COc1ccc(OCCNC(=O)C(Cc2c[nH]c3ccccc23)NC(C)=O)cc1 (stereo not drawn) | -3.4% | 10µM* | -7.7 | 6.6 | 4.2%
S=c1nc[nH]c2c1[nH]c1ccc(Cl)cc12 | 3.16µM* | ? | 8.2 | -35.9 | 9.7%
CC1Cc2cc(/C(O)=C3/C(=O)C(=O)N(CCN4CCOCC4)C3c3cccc(Cl)c3)ccc2O1 (stereo not drawn) | 22.4% | ? | 8.4 | 18.6 | -0.7%
CCOc1ccc(C2C=C(c3ccc(C)cc3)Nc3nnnn32)cc1 (stereo not drawn) | 0.7% | 11.5% | -8.7 | 8.6 | 39.8µM*
COc1cc(/C=C/c2nc3cc(Cl)ccc3c(=O)n2-c2cccc(C(F)(F)F)c2)cc(OC)c1OC | 1.0% | . | . | -25.7 | .
Cn1ncc2c(N3CCN(c4ccc(F)cc4)CC3)ncnc21 | 6.3% | . | . | 9.9 | .
CCOc1cccc(CNc2ccc(O)cc2)c1OCc1ccccc1Cl | -3.2% | -13.9% | -1.5 | -88.9*! | -17.7%
Cc1nc2ccccc2n1CC(=O)N/N=C\C=C\c1ccccc1 | 0.0% | -84.0% | -80.7* | 8.8 | -13.2%
C#Cc1ccc(-c2ccccc2F)cc1 | . | . | . | 9.2 | .
